# In publication PMC12136788:
# Residue numbers refer to the chain shown, from its start. The full ranking holds about 5,800 sequences; the median of “enrichment r” is about 0.54, and the highest 2% start at about 16. The sample holds the highest values, similar sequences and a random draw of the others, so the mix is not that of the screen.
# B1: chr2:105361111:105361195:-|3pUTR|ENSG00000115641|msi1_unk|total|mutant (ssRNA)
# RNA: GGGAGUUCUACAGUCCGACGAUCCUUUCUCACCCAGGCAAUCUUGCCUUCUGGUUUCUUCCAGCCACAUUGAGACUUUCUUCCCGUGCUUUUCAGUGAUACUCACGUUUGCUUAAACCCUUCCGUGCUUUGUGACCGUUCAGUCAACAGAGGAUUGAGCAUCA
# B2: ENSG00000070961:be:win_4401|3pUTR|ENSG00000070961|bound_else_gene|NA|bound_elsewhere_windowed (ssRNA)
# RNA: GGGAGUUCUACAGUCCGACGAUCGUUAUGACAUCUGUCCUAAUUAGUUUCUUAAAUACAUUUACUACUUAAUGGUUUUGAAGCAACUGUUUAAUUUUUAAAAUUUUUGAAAACUUGCUAAUAACCUUUUGUUCAGAAUUUAGUCAACAGAGGAUUGAGCAUCA
# B3: chrX:85861749:85861850:-|3pUTR|ENSG00000188419|msi1|total|mutant (ssRNA)
# RNA: GGGAGUUCUACAGUCCGACGAUCCUAAUUUAAAAUUUCAGAAAAUGCUAUUAAAGAAUUUUGAUUCAAGUAUUUAAACUGUUCCGUUAUGCAUGCUUCUUAUUAACCGAAAAUGAUAAUACCAUUCCGUUCCGUGAUCAGUAUCAACAGAGGAUUGAGCAUCA
# B4: chr10:62094764:62094865:+|3pUTR|ENSG00000150347|msi1|FALSE|unique (ssRNA)
# RNA: GGGAGUUCUACAGUCCGACGAUCGAUGAACUCCCCAACCCACUGUGCCCCUCCCGCAACACUACCAGUAGACUUUAGAACCAUAGUUAACUAAGUCUUUUACCUCUGAGAUACUUAAUUCUGGGAAAAUUGGUGACAAUUUUCCAACAGAGGAUUGAGCAUCA
# B5: ENSG00000071054:stop:overlap|stop_codon|ENSG00000071054|stop_codon|NA|stop_codon (ssRNA)
# RNA: GGGAGUUCUACAGUCCGACGAUCCUGGUGGCAGCAGUCAGGUUUAUUUCAUGACCUUAGGCAGGACUUCUCUUCUGAGCUGGUAGAAGCAGUGUGAUCCAGGGAUUACUGGCCUCCAGAGUCUUCAAGAUCCUGAGAACUUGGCAACAGAGGAUUGAGCAUCA
# B6: ENSG00000198589:be:win_9701|3pUTR|ENSG00000198589|bound_else_gene|NA|bound_elsewhere_windowed (ssRNA)
# RNA: GGGAGUUCUACAGUCCGACGAUCCAAGGAUUUGGAAUGAACAAUUCAGUUUGACAGAAAAAGCUGAAUAAAAUGGCAUCUGUAAUUGAAUUGUUGGAAAUGCCUUUUUUGCUCCUAAAUUUUAAACAUCAUUAAUAAAAUAAUCAACAGAGGAUUGAGCAUCA
# B7: chrX:85861749:85861850:-|3pUTR|ENSG00000188419|msi1|FALSE|unique (ssRNA)
# RNA: B3 RNA with C83U, C84A, C126U, C127A, C131U, C132A
# B8: chr8:9779869:9779970:+|3pUTR|ENSG00000173273|msi1|FALSE|unique (ssRNA)
# RNA: GGGAGUUCUACAGUCCGACGAUCGGAAUUUCUAGCUUUUCAAGCAGCAUAAGUAGAAUCAACAUUAGGAUGUUUUCAUGAAAUAGCAUCCUUAUACUUCUUUGAGCUUGAUGUUAGUGGCUAGACUGAUUUCCCUUUGCUCUCCAACAGAGGAUUGAGCAUCA
# B9: chr11:62152232:62152344:+|3pUTR|ENSG00000149503|unk|total|mutant (ssRNA)
# RNA: GGGAGUUCUACAGUCCGACGAUCUGCUCUGUAAACCGUUGUUUUAAUUCCGCUGAAUGUCCGCAUUUCCGUCUUUGGCAUUUCCGCGUUUGGGAGGCCGAUUAAUAAAGUAUAUUCCUUCAAGCCUGCUGUUGAUACCAUGAACAACAGAGGAUUGAGCAUCA
# B10: chr5:136976780:136976881:-|3pUTR|ENSG00000152377|msi1|total|mutant (ssRNA)
# RNA: GGGAGUUCUACAGUCCGACGAUCCUUAAAUCCGCAUGUUCCAAUCCAGUCGGCAUUGCCUGAAUACAGCCGCAUCAUACCUACCGUUGGUCUCCGAUAAGAAAUGAACUACUUGAUACCGCAAAGUCCUUUGGCUUCGUAAAUCAACAGAGGAUUGAGCAUCA
# B11: ENSG00000013293:stop:overlap|stop_codon|ENSG00000013293|stop_codon|NA|stop_codon (ssRNA)
# RNA: GGGAGUUCUACAGUCCGACGAUCAACACAAACAGAACUCAGAGGCCCUGAUUGCAAAUGAUGAGUUAGAUUACUCUCCAGAGUAGGAGAAACACACAAGUGGGUAGAAAUGGUGAUGACUGAUUUUCAGUAACUUAACCUGUGCAACAGAGGAUUGAGCAUCA
# B12: chr5:136976780:136976881:-|3pUTR|ENSG00000152377|msi1|FALSE|unique (ssRNA)
# RNA: B10 RNA with C31U, C32A, C69U, C70A, C83U, C84A, C93U, C94A, C118U, C119A
# B13: chr11:62152232:62152344:+|3pUTR|ENSG00000149503|unk|FALSE|unique (ssRNA)
# RNA: GGGAGUUCUACAGUCCGACGAUCUGCUCUGUAAAUAGUUGUUUUAAUUUAGCUGAAUGUUAGCAUUUUAGUCUUUGGCAUUUUAGCGUUUGGGAGGUAGAUUAAUAAAGUAUAUUCCUUCAAGCCUGCUGUUGAUACCAUGAACAACAGAGGAUUGAGCAUCA
# B14: chr10:99876058:99876159:-|3pUTR|ENSG00000107554|msi1|FALSE|bound_elsewhere (ssRNA)
# RNA: GGGAGUUCUACAGUCCGACGAUCUUGAGCCUAAUGGAAGACUGGAUGUCUUUCUUCUUCAUCCAAGCACCCUAAUGACUGUUUAGUUACAUCCAUAGAUGCAGACAACAUAACACCUGUGACUUACUUGAAUUGGGAUAAGCCCAACAGAGGAUUGAGCAUCA
# Target: MSI1 full-length (mouse, UniProt Q61474 1-362)
# Sequence (Q61474 whole entry): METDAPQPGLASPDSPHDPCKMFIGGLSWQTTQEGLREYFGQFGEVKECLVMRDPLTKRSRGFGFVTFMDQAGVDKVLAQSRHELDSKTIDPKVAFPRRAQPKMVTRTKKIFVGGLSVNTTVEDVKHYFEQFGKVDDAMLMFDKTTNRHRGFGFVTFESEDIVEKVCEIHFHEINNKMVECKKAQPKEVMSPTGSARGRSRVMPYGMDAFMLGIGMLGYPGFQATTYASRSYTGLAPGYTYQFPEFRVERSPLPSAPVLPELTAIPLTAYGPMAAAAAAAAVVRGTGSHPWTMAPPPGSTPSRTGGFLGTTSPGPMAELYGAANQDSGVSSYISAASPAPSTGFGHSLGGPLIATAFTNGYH
# Experiment: nsRBNS (natural sequence RNA bind-n-seq); RBNS binding buffer (assumed for nsRBNS): 25 mM Tris pH 7.5, 150 mM KCl, 3 mM MgCl2, 0.01% Triton X-100, 500 ug/ml BSA, 20 U/ml SUPERase-In, 4 C; UNK is unkempt and MSI1 is Musashi-1; names of the RNAs are library labels; protein concentration not given here; high values mean tight binding
row,Binder,binding signal [enrichment R]
1,B1,0.426
2,B2,3.8
3,B3,0.789
4,B4,12.5
5,B5,0.605
6,B6,0.605
7,B7,54.6
8,B8,0.275
9,B9,0.406
10,B10,0.478
11,B11,18.5
12,B12,71.2
13,B13,70
14,B14,0.725
